Data on 39 molecules can be found in PubChem BioAssay (EPA / NIEHS).

As usually defined, the AC50 is the midpoint of the concentration-response curve, whichever way the signal moves.

Several values for one entry are separate records, joined by “and”; a condition that tells them apart may be missing. Equal entries are not always repeated. The source holds several records for some structures; these can differ, active in one and inactive in another. Activity calls are given as the source filed them. The calls were made as follows: active = hit-call score of the fitted dose curve at least 0.9, where 1 is the maximum; inactive = score below 0.9.

Read-out in this assay: Pyruvate Dehydrogenase Kinase 4 (PDK4), PDK4 (gene 5166)
Kind of assay: LTEA_HepaRG_PDK4: Life Technologies and Expression Analysis (LTEA) Assay for Pyruvate Dehydrogenase Kinase 4 (PDK4) using HepaRG (AID 2283525). To be noted: mRNA level, 48 h; actives raise or lower the signal. The method, then: LTEA_HepaRG is a cell based, multiplexed-readout assay that uses HepaRG, a human liver cell line, with measurements taken at 48 hours after chemical dosing on a 96-well plate.LTEA_HepaRG_PDK4 is one of 102 assay component(s) measured in the LTEA HepaRG cell culture assay. It is a marker of Diseases associated with PDK4 including Platelet Glycoprotein Iv Deficiency and Diabetes Mellitus, Noninsulin-Dependent.Data from the assay component LTEA_HepaRG_PDK4 was analyzed into 1 endpoint. This assay endpoint, LTEA_HepaRG_PDK4, was analyzed with bidirectional fitting relative to DMSO as the negative control and baseline of activity. Using a type of inducible reporter, measures of mRNA induction for gain or loss-of-signal activity can be used to understand regulation of transcription factor activity. To generalize the intended target to other relatable targets, this assay endpoint is annotated to the kinase intended target family, where the subfamily is serine/threonine kinase.
A total of 1060 chemcials from the ToxCast library were tested in eight-point concentration-response experiments. Cell culture and cytotoxicity assays were conducted at Thermo Fisher Scientific's Custom Services facility (Madison, WI). A single lot of human HepaRG cells (Thermo Fisher Scientific, Frederick, MD) was used for the cell culture experiments. 96-well format collagen type I coated plates of human HepaRG cells were prepared using established methods. Briefly, cryopreserved HepaRG cells were thawed, plated at a density of approximately 100,000 cells/well in HepaRG Thaw, Plate, and General Purpose media (HPRG770, Thermo Fisher Scientific), and incubated for 48 hours. 0.5% DMSO was selected as vehicle control to balance the requisite need of DMSO in HepaRG cultures to maintain differentiation (for example, baseline metabolism, proportions of hepatocytes vs. cholangiocytes), while enabling further hepatic receptor pathway activation (for example, PXR and CAR) in response to chemical exposure. 48 hours after plating, the culture medium was replaced with HepaRG Serum-Free Incudtion Media. Cells were exposed to each test chemical in duplicate and maintained in CO2 incubators for another 48 hours. Chemical plates were thawed to room temperature and 200x concentrations of treatment groups were prepared. 8-point conentration-reponse curves were made with the highest exposure at 100 uM, followed by half-log dilutions, all in 0.5% DMSO. Each test plate contained variouse controls, induction positive controls (1mM phenobarbital), cytotoxicity positive controls ([…] aflatoxin B1), vehicle controls (0.5% DMSO), and total lysis controls (0.5% DMSO). Cell morphology images were taken using an Essen IncuCyte FLR automated microscope, with six 96-well plates imaged in about 24 minutes. Images were captured and exported and JPEG files. Spent culture media was transfered to black-well plates for the LDH assay, and remaining media was sorted at -80 C for later use. Cells were treated with RLT buffer and frozen until shipped for gene expression analysis. Total RNA was isolated from the cell suspension in 75 uL of Buffer RLT (Qiagen, Germantown, MD 20874) by Quintiles/Expression Analysis (Durham, NC) using a custom isolation procedure. Total RNA from each plate well was transferred to a preamplification plate. Fluidigm's 96.96 Dynamic ArrayTM (Fluidigm, Amsterdam, the Netherlands) technology was used for gene expression analyses by quantitative reverse transcription polymerase chain reaction (qRT-PCR, performed by Quintiles/Expression Analysis, Durham, NC)89. Standard TaqManTM Assays (Applied Biosystems/ThermoFisher Scientific, Foster City, CA) were used to assess the expression of 93 genes selected based on their selectivity and sensitivity to important hepatic receptors known to be modulated by environmental chemicals; importance in human hepatocyte functionality; and hepatotoxicity. […]
In the case of `CCOC(=O)COc1cc(-n2ncc(C(F)(F)F)c(C)c2=O)c(F)cc1Cl`, the outcome was inactive.
Still for that read-out and setting: under `Oc1ccc(C(c2ccc(O)cc2)C(Cl)(Cl)Cl)cc1` stands “inactive”.
Consider `CC(=O)S[C@@H]1CC2=CC(=O)CC[C@]2(C)[C@H]2CC[C@@]3(C)[C@@H](CC[C@@]34CCC(=O)O4)[C@H]12`, for which the AC50 was 50 µM (active).
The same measure, in the same setting: under `C[C@]12CC[C@@H]3c4ccc(O)cc4C[C@@H](CCCCCCCCCS(=O)CCCC(F)(F)C(F)(F)F)[C@H]3[C@@H]1CC[C@@H]2O` (stereo not given in full) stands 12.7 µM (active).
For the molecule `CCNc1nc(N)nc(Cl)n1`, the outcome was inactive.
On the same count and under the same terms, the same measure for `CC(C)CCCCCCc1ccc(O)cc1`: “inactive”.
As to `O=C(Nc1ccc([N+](=O)[O-])cc1Cl)c1cc(Cl)ccc1O`, the AC50 is 4.31 µM (active).
Take `S=C(S)NCCNC(=S)S.[Mn+2].[S-]C([S-])=NCCN=C([S-])[S-].[Zn+2]`: the half-maximal activity concentration (AC50) was 3.66 µM (active) and 3.63 µM (active); the molecule was called inactive.
Turning to `CCCCC(CC)CN1C(=O)C2C3C=CC(C3)C2C1=O` (stereo not given), the half-maximal activity concentration (AC50) was 81.3 µM (active).
In the case of `CCCCOC(=O)[C@@H](C)Oc1ccc(Oc2ccc(C(F)(F)F)cn2)cc1`, the call was inactive.
Consider `C#CCOC(=O)[C@@H](C)Oc1ccc(Oc2ncc(Cl)cc2F)cc1`, for which the AC50 is 50 µM (active).
As for `CCOC(=O)C(C)Oc1ccc(Oc2nc3ccc(Cl)cc3o2)cc1` (stereo not given), the outcome was inactive.
For the molecule `COC(=O)c1ccc(I)cc1S(=O)(=O)NC(=O)Nc1nc(C)nc(OC)n1`, the call was inactive.
On the same count and under the same terms, the same measure for `CCCCOC(=O)C(C)Oc1ccc(Oc2ccc(C(F)(F)F)cn2)cc1` (stereo not given): “inactive”.
The same measure, in the same setting: the same measure for `OB(O)O`: “inactive”; for `COC(=O)CSc1cc(N=c2sc(=O)n3n2CCCC3)c(F)cc1Cl`: “inactive”; for `CC1(C)C(C=C(Cl)Cl)C1C(=O)OCc1cccc(Oc2ccccc2)c1` (stereo not given): “inactive”.
The same measure, in the same setting: under `CCSC(=O)N(CC(C)C)CC(C)C` stands “inactive”; under `CCCN(CCC)C(=O)SCC`, “inactive”; under `CCCN(CCC)c1c([N+](=O)[O-])cc(C(F)(F)F)c(N)c1[N+](=O)[O-]`, “inactive”.
Regarding `C[C@]12C[C@H](O)[C@H]3[C@@H](CCC4=CC(=O)CC[C@@]43C)[C@@H]1CC[C@@H]2C(=O)CO`, the result was inactive.
The same measure, in the same setting: under `CCN(Cc1c(F)cccc1Cl)c1c([N+](=O)[O-])cc(C(F)(F)F)cc1[N+](=O)[O-]` stands “inactive”; under `O=C(c1ccc(O)cc1O)c1ccc(O)cc1O`, “inactive”; under `COCCO`, “inactive”.
Still for that read-out and setting: the same measure for `CCCOC(=O)NCCCN(C)C`: “inactive”.
Turning to `C=CCOC(Cn1ccnc1)c1ccc(Cl)cc1Cl` (stereo not given), the AC50 is 29 µM (active).
In the case of `CCN(CC)C(=O)c1cccc(C)c1`, the result was inactive.
Still for that read-out and setting: under `O=C(O)c1ccccc1` stands “inactive”.
Same read-out and setting: under `COc1c(Cl)ccc(Cl)c1C(=O)O` stands “inactive”; under `CC(C)(c1ccc(O)cc1)c1ccc(O)cc1`, “inactive”.
`CCCCC(CC)COC(=O)c1ccccc1C(=O)O` (stereo not given): the half-maximal activity concentration (AC50) was 79.9 µM (active).
`CCOC(=O)NCCOc1ccc(Oc2ccccc2)cc1`: the result was inactive.
As for `CCCCCCC(C)OC(=O)COc1nc(F)c(Cl)c(N)c1Cl` (stereo not given), the outcome was inactive.
As to `CC(=O)[C@H]1CC[C@H]2[C@@H]3CCC4=CC(=O)CC[C@]4(C)[C@H]3CC[C@]12C`, the concentration at half-maximal activity (AC50) was 22.9 µM (active).
In the case of `CC(C)(C)[C@@H](O)[C@@H](Cc1ccc(Cl)cc1)n1cncn1`, the result was inactive.
The same measure, in the same setting: under `CCCOC(=O)c1ccc(C(=O)OCCC)nc1` stands “inactive”.
Turning to `CCCCOCCOCCOCc1cc2c(cc1CCC)OCO2`, the half-maximal activity concentration (AC50) is 17.8 µM (active).
On the same count and under the same terms, the same measure for `N#CSCSc1nc2ccccc2s1`: 32.9 µM (active).
For the molecule `CCC(C)OC(=O)N1CCCCC1CCO` (stereo not given), the outcome was inactive.
